{
  "source": "PubChem BioAssay AID376",
  "about": "(PDSP, 2006)",
  "note": "Hit rate of the full screen: of about 2,000 compounds, about 250 (12%) were called active. The full list was thinned out, with actives kept by preference. Unmarked numbers belong to inactive results. Rule as the data show it: active = hERG blockade below about -20% or above about 20%; inactive = in between.",
  "data": [
    {"molecular_target": "Voltage-gated inwardly rectifying potassium channel KCNH2 (Homo sapiens) (UniProt Q12809)", "sequence (Q12809 whole entry, looked up)": "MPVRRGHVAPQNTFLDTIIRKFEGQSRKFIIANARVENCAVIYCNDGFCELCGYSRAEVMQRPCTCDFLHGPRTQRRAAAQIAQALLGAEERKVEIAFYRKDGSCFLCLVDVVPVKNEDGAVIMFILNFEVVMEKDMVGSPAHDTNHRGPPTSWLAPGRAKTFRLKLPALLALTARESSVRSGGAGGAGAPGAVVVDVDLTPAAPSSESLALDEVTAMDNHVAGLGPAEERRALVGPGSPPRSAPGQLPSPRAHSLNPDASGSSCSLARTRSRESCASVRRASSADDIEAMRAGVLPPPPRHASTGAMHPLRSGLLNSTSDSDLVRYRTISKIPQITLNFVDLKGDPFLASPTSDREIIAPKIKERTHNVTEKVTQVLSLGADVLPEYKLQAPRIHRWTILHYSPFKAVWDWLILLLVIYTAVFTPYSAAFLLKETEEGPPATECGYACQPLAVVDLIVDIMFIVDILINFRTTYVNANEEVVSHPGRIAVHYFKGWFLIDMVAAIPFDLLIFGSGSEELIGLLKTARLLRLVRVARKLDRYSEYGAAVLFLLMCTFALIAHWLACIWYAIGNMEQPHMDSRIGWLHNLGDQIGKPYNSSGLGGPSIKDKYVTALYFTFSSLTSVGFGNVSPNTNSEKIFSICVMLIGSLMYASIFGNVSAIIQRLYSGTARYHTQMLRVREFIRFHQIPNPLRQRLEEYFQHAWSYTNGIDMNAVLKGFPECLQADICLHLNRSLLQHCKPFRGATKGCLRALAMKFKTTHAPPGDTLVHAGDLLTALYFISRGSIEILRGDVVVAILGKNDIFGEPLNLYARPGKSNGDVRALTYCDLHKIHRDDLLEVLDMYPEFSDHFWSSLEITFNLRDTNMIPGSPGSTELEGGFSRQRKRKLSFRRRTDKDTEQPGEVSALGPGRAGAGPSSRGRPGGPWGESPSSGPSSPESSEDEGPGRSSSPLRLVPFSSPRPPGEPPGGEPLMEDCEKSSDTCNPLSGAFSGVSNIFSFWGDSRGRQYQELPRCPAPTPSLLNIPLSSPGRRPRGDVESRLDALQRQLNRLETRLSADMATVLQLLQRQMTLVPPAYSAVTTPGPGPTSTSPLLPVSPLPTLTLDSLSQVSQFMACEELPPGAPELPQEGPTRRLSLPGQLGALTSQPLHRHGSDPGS", "assay": "modulators of KCNH2 ion channel function, cellular (AID 376);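 also: 0% = buffer alone and 100% = reference blocker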", "settings": "hERG-expressing cells, channel activity single-concentration screen; concentration not given here", "values": [
      {"smiles": "O=C(O)c1ccc(C(=O)O)c(C(=O)O)c1.[NH-]C1CCCCC1[NH-].[Pt+2]", "hERG blockade": "23.7% (active)"},
      {"smiles": "OCCn1cnc2c(SCc3ccccc3)ncnc21", "hERG blockade": "-7.5%"},
      {"smiles": "O=C=Nc1ccc(Cc2ccc(N=C=O)cc2)cc1", "note": "(tested in a mixture with another compound)", "hERG blockade": "20% (active)"},
      {"smiles": "CC1=NCC[N+]1(CCc1ccccc1)Cc1ccccc1", "note": "(centres undefined)", "hERG blockade": "13.6%"},
      {"smiles": "Nc1nc(SCCc2ccccc2)c2[nH]cnc2n1", "hERG blockade": "-0.569%"},
      {"smiles": "NC(N)=NC1C(O)C(O)C(O)C(N=C(N)N)C1O", "note": "(centres undefined)", "hERG blockade": "-0.537%"},
      {"smiles": "Nc1ccc(-c2ccc(Nc3cc(S(=O)(=O)O)c(N)c4c3C(=O)c3ccccc3C4=O)cc2)c(S(=O)(=O)O)c1", "hERG blockade": "14.3%"},
      {"smiles": "CN(C)CCCNc1cc(O)c2c(c1O)C(=O)c1ccccc1C2=O", "hERG blockade": "42.1% (active)"},
      {"smiles": "OC1COC(OCc2ccccc2)C(O)C1O", "note": "(centres undefined)", "hERG blockade": "-4.05%"},
      {"smiles": "O=C(O)CCc1nc2ccccc2[nH]1", "hERG blockade": "-3.47%"},
      {"smiles": "C[N+](C)(C)CCN(Cc1cccs1)c1ccccn1", "hERG blockade": "39.5% (active)"},
      {"smiles": "NC(N)=NC(N)=Nc1c(F)c(F)c(F)c(F)c1F", "hERG blockade": "-23.3% (active)"},
      {"smiles": "CC(=N[O-])C(C)=N[O-].CC(=N[O-])C(C)=N[O-].CC(=N[O-])C(C)=N[O-].CC(=N[O-])C(C)=N[O-].[Cu].[Cu]", "hERG blockade": "17.9%"},
      {"smiles": "CCOC(=O)C1=C(C)NC(=O)NC1c1coc2cc(C)cc(C)c2c1=O", "note": "(centres undefined)", "hERG blockade": "-8.18%"},
      {"smiles": "OC(COc1cccc2ccccc12)CN1CCOCC1", "note": "(centres undefined)", "hERG blockade": "2.26%"},
      {"smiles": "O=C1C(=Cc2ccccc2)C(NC2CCCCC2)c2ccccc21", "note": "(centres undefined)", "hERG blockade": "-0.193%"},
      {"smiles": "COC(=O)CCC(C)C1CCC2C3CCC4CC5CCC4(C)C3(O5)C(Br)C(Br)C12C", "note": "(centres undefined)", "hERG blockade": "5.42%"},
      {"smiles": "Cc1[nH]c2ccccc2c1-c1cc(-c2cc(-c3c(C)[nH]c4ccccc34)on2)no1", "hERG blockade": "-7.59%"},
      {"smiles": "O=C(O)c1ccc(NS(=O)(=O)Cc2ccccc2)cc1", "hERG blockade": "7.65%"},
      {"smiles": "CC1(C)OCC(C2OC3OC(C)(C)OC3C2N)O1", "note": "(centres undefined)", "hERG blockade": "-5.67%"},
      {"smiles": "Nc1nc(C(=O)O)c(N=Nc2ccccc2)c(=O)[nH]1", "hERG blockade": "33.3% (active)"},
      {"smiles": "COc1ccc(CSC2=C(C#N)C(=O)NC3(CCCCC3)S2)cc1", "hERG blockade": "-27.9% (active)"},
      {"smiles": "O=C(O)CSc1cc(-c2ccccc2)nc2ccccc12", "hERG blockade": "-16.2%"},
      {"smiles": "CN(C)CCNc1ccccn1", "hERG blockade": "5.77%"},
      {"smiles": "CC(=NO)c1cccc[n+]1Cc1ccccc1", "hERG blockade": "-12.2%"},
      {"smiles": "O=S(=O)(c1cccc(C(F)(F)F)c1)N1c2ccccc2-n2cccc2C1c1cccnc1", "note": "(centres undefined)", "hERG blockade": "18%"},
      {"smiles": "Nc1[nH]c(=S)[nH]c(=O)c1N=Nc1c(Br)cc(S(N)(=O)=O)cc1Br", "hERG blockade": "6.92%"},
      {"smiles": "CC12CCC3c4ccc(OCC(=O)O)cc4CCC3C1CCC2=O", "note": "(centres undefined)", "hERG blockade": "-7.52%"},
      {"smiles": "Cc1nc(N)nc2ccccc12", "hERG blockade": "1.82%"},
      {"smiles": "NCC(O)CSCc1ccc(Cl)cc1", "note": "(centres undefined)", "hERG blockade": "-14.3%"},
      {"smiles": "NC1(C(=O)OCc2ccccc2)CCCC1", "hERG blockade": "15.7%"},
      {"smiles": "Cc1ccc(C2(C)CCC(=NN=C3CCC(C)(c4ccc(C)c(C)c4)c4cc(C)c(C)cc43)c3cc(C)c(C)cc32)cc1C", "note": "(centres undefined)", "hERG blockade": "5.6%"},
      {"smiles": "NC(=O)C(=Cc1ccncc1)c1cccc2ccccc12", "hERG blockade": "-12.9%"},
      {"smiles": "CCN1CCC(O)(C(C(=O)O)c2ccccc2)CC1", "note": "(centres undefined)", "hERG blockade": "4.76%"},
      {"smiles": "S=C(CSc1ccccc1)Nc1cccc2ccccc12", "hERG blockade": "-7.05%"},
      {"smiles": "Nc1nc(N)[n+]([O-])c(N)c1NCO", "hERG blockade": "-6.48%"},
      {"smiles": "O=C(O)C(=Cc1ccc(O)cc1)c1cccc2ccccc12", "hERG blockade": "0.955%"},
      {"smiles": "CC12CCC(=O)C=C1CCC1C2C(O)CC2(C)C1CCC2(O)C(=O)CO", "note": "(centres undefined)", "hERG blockade": "14.3%"},
      {"smiles": "O=C(O)c1ccc(OCc2ccccc2)c(Cl)c1", "hERG blockade": "4.92%"},
      {"smiles": "Cc1ccc(N=Nc2c(O)c3ccccc3[nH]c2=O)c(S(=O)(=O)N(C)C)c1", "hERG blockade": "7.5%"},
      {"smiles": "Nc1ccc(S(=O)(=O)c2ccc(NC(=O)c3cccnc3)cc2)cc1", "hERG blockade": "12.7%"},
      {"smiles": "O=C(O)C(Cc1ccccc1-c1ccccc1)C(=O)O", "hERG blockade": "19.4%"},
      {"smiles": "O=[N+]([O-])c1cc(Cc2cc([N+](=O)[O-])c3cccnc3c2O)c(O)c2ncccc12", "hERG blockade": "-5.37%"},
      {"smiles": "c1ccc2c(CSCc3cccc4ccccc34)cccc2c1", "hERG blockade": "13.9%"},
      {"smiles": "COc1ccc(-c2cc(C(O)C3CCCCN3)c3ccccc3n2)cc1", "note": "(centres undefined)", "hERG blockade": "72.7% (active)"},
      {"smiles": "CC(=Cc1ccc(Cl)cc1)C(C)(C)C(=O)O", "hERG blockade": "-2.46%"},
      {"smiles": "COc1ccc(C(C)c2cc3c(cc2O)OCO3)cc1", "note": "(centres undefined)", "hERG blockade": "30% (active)"},
      {"smiles": "CC(N)C(N)=NO", "note": "(centres undefined)", "hERG blockade": "-3.44%"},
      {"smiles": "O=C(O)CCNc1ncnc2nc[nH]c12", "hERG blockade": "14%"},
      {"smiles": "Cc1cc(=O)[nH]c2cc3oc4ccccc4c3cc12", "hERG blockade": "4.54%"},
      {"smiles": "CN1CCN(Cc2nc3cccc4c3c([n+]2[O-])-c2ccccc2-4)CC1", "hERG blockade": "39.2% (active)"},
      {"smiles": "c1ccc(B2OCC(C3OB(c4ccccc4)OC4COB(c5ccccc5)OC43)O2)cc1", "note": "(centres undefined)", "hERG blockade": "2.69%"},
      {"smiles": "COc1ccc(-c2nc(N)c3ncn(C4OC(CO)C(O)C4O)c3n2)cc1", "note": "(centres undefined)", "hERG blockade": "-8.39%"},
      {"smiles": "OC(c1cc(-c2ccc(Cl)cc2)nc2ccccc12)C1CCCCN1", "note": "(centres undefined)", "hERG blockade": "74.7% (active)"},
      {"smiles": "CCN(CC(=O)O)CC(=O)O", "hERG blockade": "4.67%"},
      {"smiles": "O=C(O)C(Cc1ccc(O)c([N+](=O)[O-])c1)N1C(=O)c2ccccc2C1=O", "note": "(centres undefined)", "hERG blockade": "-10.2%"},
      {"smiles": "CCN(CC)CCN1c2ccccc2Sc2ccc3ccccc3c21", "hERG blockade": "28.5% (active)"},
      {"smiles": "COc1ccc(C(Nc2ncccn2)c2cc3c(cc2O)OCO3)cc1", "note": "(centres undefined)", "hERG blockade": "-20.2% (active)"},
      {"smiles": "CSC(CC(=O)O)C(=O)O", "note": "(centres undefined)", "hERG blockade": "-18%"},
      {"smiles": "COc1ccc2c3c([nH]c2c1)C1CC2C(CC(O)C(OC)C2C(=O)O)CN1CC3", "note": "(centres undefined)", "hERG blockade": "5.28%"},
      {"smiles": "NC(Cc1cccnn1)C(=O)O", "note": "(centres undefined)", "hERG blockade": "5.87%"},
      {"smiles": "CCC(Nc1ncnc2nc[nH]c12)C(=O)O", "note": "(centres undefined)", "hERG blockade": "-0.207%"},
      {"smiles": "Cc1ccc(N=Nc2c(O)c(S(=O)(=O)O)cc3cc(S(=O)(=O)O)ccc23)c(C)c1", "hERG blockade": "2.33%"},
      {"smiles": "O=C(O)c1cc(Cl)cc(Cc2cc(Cl)cc(C(=O)O)c2O)c1O", "hERG blockade": "17.1%"},
      {"smiles": "O=C(O)c1c(-c2nccc3ccccc23)[nH]c(-c2ccccc2)c1S(=O)(=O)O", "hERG blockade": "-1.08%"},
      {"smiles": "Cn1c(=O)c2[nH]c(C3CC(=O)CC(c4nc5c([nH]4)c(=O)n(C)c(=O)n5C)N3)nc2n(C)c1=O", "note": "(centres undefined)", "hERG blockade": "-8.89%"},
      {"smiles": "Nc1cccc2nsnc12", "hERG blockade": "-4.23%"},
      {"smiles": "CN(CC(=O)O)Cc1c[nH]c2ccccc12", "hERG blockade": "-21% (active)"},
      {"smiles": "NC(Cc1ccccc1)(C(=O)O)C(=O)O", "hERG blockade": "-3.15%"}
    ]}
  ]
}
